Reference: PubChem BioAssay AID1835 (Johns Hopkins Ion Channel Center, 2009)
Among all 2,400 compounds or so, about 750 (31%) were called active.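 How the source made its calls: active means median signal gain over dofetilide-blocked control wells reaching their mean plus 3 SD, so readout 1 at least 0; inactive means the rest.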 The list shows a part of the results.

The compounds below were run against Voltage-gated inwardly rectifying potassium channel KCNH2 (Homo sapiens) (UniProt Q12809) (assay: hERG protection against dofetilide inhibition, confirmation, cell-based, thallium flux, duplicate retest, dofetilide IC70 (AID 1835)). Settings: hERG cell line, FluxOR thallium flux, dofetilide-blocked; at 10 µM; hits give high values.
Voltage-gated inwardly rectifying potassium channel KCNH2 (Homo sapiens), sequence (Q12809 whole entry, looked up): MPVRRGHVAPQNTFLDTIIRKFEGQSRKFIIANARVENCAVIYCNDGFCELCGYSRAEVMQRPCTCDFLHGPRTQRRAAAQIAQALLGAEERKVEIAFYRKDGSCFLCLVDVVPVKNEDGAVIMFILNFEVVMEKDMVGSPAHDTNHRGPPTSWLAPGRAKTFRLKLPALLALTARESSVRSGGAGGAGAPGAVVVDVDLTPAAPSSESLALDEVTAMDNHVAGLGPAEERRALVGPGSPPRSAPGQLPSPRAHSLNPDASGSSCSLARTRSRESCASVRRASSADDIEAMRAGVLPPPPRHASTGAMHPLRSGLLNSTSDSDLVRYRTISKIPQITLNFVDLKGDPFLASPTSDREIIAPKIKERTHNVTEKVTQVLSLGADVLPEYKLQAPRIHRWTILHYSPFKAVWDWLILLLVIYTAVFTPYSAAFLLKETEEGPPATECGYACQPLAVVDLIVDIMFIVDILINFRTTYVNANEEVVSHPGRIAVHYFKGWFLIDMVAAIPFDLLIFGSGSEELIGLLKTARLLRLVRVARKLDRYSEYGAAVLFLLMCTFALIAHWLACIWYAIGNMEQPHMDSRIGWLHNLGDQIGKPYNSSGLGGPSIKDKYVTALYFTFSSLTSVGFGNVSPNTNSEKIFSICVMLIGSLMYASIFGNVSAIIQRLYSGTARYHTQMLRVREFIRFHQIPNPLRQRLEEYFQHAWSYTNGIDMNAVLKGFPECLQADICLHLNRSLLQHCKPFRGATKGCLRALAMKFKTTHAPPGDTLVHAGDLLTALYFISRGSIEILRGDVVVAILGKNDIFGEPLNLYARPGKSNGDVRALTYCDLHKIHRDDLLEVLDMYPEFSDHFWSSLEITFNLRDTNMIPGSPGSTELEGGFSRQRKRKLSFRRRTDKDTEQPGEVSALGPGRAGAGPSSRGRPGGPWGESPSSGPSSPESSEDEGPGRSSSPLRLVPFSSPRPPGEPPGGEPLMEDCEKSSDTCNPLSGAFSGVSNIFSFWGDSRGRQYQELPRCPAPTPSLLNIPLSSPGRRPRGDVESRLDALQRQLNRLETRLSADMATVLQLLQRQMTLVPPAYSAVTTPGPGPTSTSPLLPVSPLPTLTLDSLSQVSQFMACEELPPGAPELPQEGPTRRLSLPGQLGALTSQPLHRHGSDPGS

| Compound | activity increase over dofetilide control, less the hit threshold |
| --- | --- |
| O=c1c2cc(Cl)ccc2[nH]c(=S)n1Cc1cccs1 | -8% (inactive) |
| C/C=C(\C)CN1CCN(c2cccc(C)c2C)CC1 | -24% (inactive) |
| COc1ccc(C(=O)N(CN2CCCC2=O)c2ccc(C)cc2)cc1 | -1% (inactive) |
| Cc1ccc(OCC(=O)Nn2cnc3ccccc32)cc1 | -11% (inactive) |
| COc1ccc(-c2oc3ccccc3c(=O)c2OC(C)=O)cc1 | 7% (active) |
| C/C(=C/CCC(C)[C@H]1CC[C@@]2(C)C3=C(CC[C@]12C)[C@@]1(C)CCC(=O)C(C)(C)[C@@H]1CC3)C(=O)O (stereo partly specified) | 45% (active) |
| COCCNC(=O)C1CCN(S(=O)(=O)N2CCC3(CC2)OCCO3)CC1 | -21% (inactive) |
| Cc1nn(-c2ccc(Cl)nn2)c(=O)c2ccccc12 | -12% (inactive) |
| C=CCNc1sc(C(=O)C(C)(C)C)c(N)c1C#N | -14% (inactive) |
| N#Cc1ccc(-c2ccc(OCC(=O)Nc3cccnc3)cc2)cc1 | -10% (inactive) |
| Cc1ccc(-c2onc3ccc(Cl)cc23)cc1 | 0% (inactive) |
| Nc1ccc2oc(-c3ccccc3Cl)cc(=O)c2c1O | -3% (inactive) |
| Cc1cc(=O)[nH]c(N/N=C2/CCCC/C2=C\c2ccccc2)n1 | -9% (inactive) |
| Cc1nn(-c2cccc(C(F)(F)F)c2)c(Cl)c1/C=N/Nc1cccc(C(=O)O)c1 | -28% (inactive) |
| O=C(COc1ccccc1)NC(=S)Nc1ccc2c(c1)Cc1ccccc1-2 | -9% (inactive) |
| S=C(NCc1ccco1)N1CCN(c2nc(-c3ccccc3)cs2)CC1 | -13% (inactive) |
| COc1ccc(-c2cc(=O)oc3cc(OCC(C)=O)ccc23)cc1 | -27% (inactive) |
| O=C(NC(=S)Nc1ccccc1N1CCCC1)c1ccccc1Br | -2% (inactive) |
| C/C(=N/NC(=O)c1cc2ccccc2cc1O)c1ccco1 | 40% (active) |
| CC(C)C(=O)Nc1c(-c2ccccc2F)c(=O)c2ccccc2n1C | -6% (inactive) |
| COc1cc(OC)cc(C(=O)OCC(=O)N(C)c2ccccc2)c1 | -9% (inactive) |

| Compound | activity increase over dofetilide control, less the hit threshold |
| --- | --- |
| CCNC(=O)NC1c2ccccc2CSc2ccccc21 (stereo unspecified) | -19% (inactive) |
| Brc1ccc(C2=CC(c3ccco3)n3nnnc3N2)cc1 (stereo unspecified) | -13% (inactive) |
| Cc1nc2ccc(C(=O)O)cc2[nH]1 | -12% (inactive) |
| CNC(=O)COC(=O)c1cccc(S(=O)(=O)N2CCN(c3ccc(F)cc3)CC2)c1 | -20% (inactive) |
| Cc1[nH]n2c(=O)cc(C(C)(C)C)nc2c1-c1ccccc1 | 14% (active) |
| COc1cccc(/C=N/Nc2nc3ccccc3[nH]2)c1O | -4% (inactive) |
| COc1cccc(OCC(=O)NNC(=O)C(=O)Nc2cccc(C)c2)c1 | 50% (active) |
| COc1ccc(N(CC(=O)NCc2cccnc2)S(=O)(=O)c2ccccc2[N+](=O)[O-])c(OC)c1 | -3% (inactive) |
| CCOCCCNC(=O)C(NC(=O)Cc1cccs1)c1ccc(C)cc1 (stereo unspecified) | -21% (inactive) |
| Cc1[nH]n(-c2ccc(Cl)cc2)c(=O)c1/C=N/c1nnc(-c2ccccc2)s1 | 106% (active) |
| Cc1ccc(C)c(/C=C/C(=O)c2ccccc(=O)c2O)c1 | -3% (inactive) |
| COc1ccc2nc(/N=C/c3c(C)[nH]n(-c4ccc(C)cc4)c3=O)sc2c1 | 62% (active) |
| Cc1ccc(-c2cccc(C3CC=CC4C3C(=O)N(Cc3ccccc3)C4c3ccc4ccccc4c3)c2)cc1 (stereo unspecified) | -1% (inactive) |
| CCOc1ccccc1Nc1nc(-c2sc(C)nc2C)cs1 | -9% (inactive) |
| CC(C)NC(=S)NNc1nc2ccccc2s1 | -9% (inactive) |
| CCNC(=O)C/C(C)=N/NC(=O)C(=O)Nc1ccc(CC)cc1 | 9% (active) |
| Cc1[nH]n(-c2cccc3ccccc23)c(=O)c1/C=N/c1sc2c(c1C#N)CCC2 | 3% (active) |
| CCCn1c(=S)[nH]c2ccc(C(F)(F)F)cc21 | -3% (inactive) |
| O=C(NC(=S)Nc1cccc([N+](=O)[O-])c1)c1ccco1 | -16% (inactive) |
| CCOC(=O)c1nnn(CC(=O)Nc2ccccc2OC)c1C(=O)OCC | -3% (inactive) |
| Cc1ccc(NC(=O)CCC(=O)OCC(F)(F)C(F)F)cc1 | -23% (inactive) |

| Compound | activity increase over dofetilide control, less the hit threshold |
| --- | --- |
| O=C(O)CCCCn1c(SCc2ccccc2Cl)nc2ccsc2c1=O | 4% (active) |
| CC1CCN(C(=S)NC(=O)c2cccc([N+](=O)[O-])c2)CC1 | 15% (active) |
| S=c1[nH]nc(-c2ccco2)n1/N=C/C(Cl)=C/c1ccccc1 | -14% (inactive) |
| CCOC(=O)c1sc(NC(=S)NC(=O)c2ccccc2)nc1C | 36% (active) |
| COc1ccccc1C(=O)NNC(=O)C(=O)NC(C)(C)C | 21% (active) |
| Cc1cc(=O)[nH]c(SCC(=O)NC2CCCCC2)n1 | 0% (inactive) |
| CCCCc1c(O)nc(SCC(=O)O)[nH]c1=O | -16% (inactive) |
| C=C(C)CNC(=S)NN=C1c2ccccc2-c2ccccc21 | 15% (active) |
| Cc1cccc2nc(-c3cccnc3)c(NCCC(C)C)n12 | -70% (inactive) |
| Oc1c(Cl)cc(Cl)cc1/C=N/c1nccs1 | -11% (inactive) |
| CCCn1c(SCC(N)=O)nc2c(c1=O)C1(CCCC1)Cc1ccccc1-2 | 2% (active) |
| O=C(Nc1ccc(Oc2cccnc2)cc1)c1cccc([N+](=O)[O-])c1 | -6% (inactive) |
| NC(=O)C1CCN(C(=O)CC(c2ccccc2)c2ccccc2)CC1 | -17% (inactive) |
| CCOC(=O)C1CCN(S(=O)(=O)c2cccc3nonc23)CC1 | 2% (active) |
| N#CCCN(Cc1ccccc1)C(=S)NC(=O)c1ccccc1 | -3% (inactive) |
| C=C(C)CNC(=S)Nc1nc2c(cc1C(=O)OCC)CCCC2 | -4% (inactive) |
| C/C(O)=C/c1nc2ccccc2[nH]c1=O | -7% (inactive) |
| CCCN1CCC(NC(=O)CC2C(=O)NCCN2Cc2cccc(OC)c2)CC1 (stereo unspecified) | -6% (inactive) |
| O=C(OCc1ccccc1)C1=NNC2C(=O)N(c3ccc(Br)cc3)C(=O)C12 (stereo unspecified) | -2% (inactive) |
